The source made the active and inactive calls. The call rests on the fitted dose curve; in most records, active means well fitted curve in the direction sought with a large enough effect in the repeat runs; inconclusive means weak or mixed curves; inactive means flat fitted curve, though single readings scatter. Positions of bridges follow the written chain, without caps; N, C: chain ends. Non-standard residues stand in square brackets, D forms with d. Residues, ends and D or L forms follow the SMILES beside them. *: point of attachment. X2 = CC[C@H](C)CCCCC(=O)*; Dab = NCC[C@H](N)C(=O)O
experiment: qHTS assay to test for compound auto fluorescence at 590 nm (red) in HepG2 cells (AID 720674); conditions: HepG2 autofluorescence, red 540/590 nm, 1 h; series mostly up to 46 µM; fluorescence, relative to Rose Bengal: at the top concentration
Procedure, shortened: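 Fluorescence at 590 nm emission following 540 nm excitation was recorded from HepG2 wells one hour after compound transfer, with DMSO-only wells as vehicle and Rose Bengal sodium equivalency as the scale.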
On the % scale 0 is the no-effect control and ±100 the full control effect.

SMILES	fluorescence, relative to Rose Bengal	Potency
C[C@]12C=CC(=O)N[C@@H]1CC[C@@H]1[C@@H]2CC[C@]2(C)[C@@H](C(=O)Nc3cc(C(F)(F)F)ccc3C(F)(F)F)CC[C@@H]12	0.0188% (inactive)	–
COc1ccc(C(=O)CCC(=O)O)c2ccccc12	-0.393% (inactive)	–
COc1ccc2cc([C@H](C)CO)ccc2c1	-0.0662% (inactive)	–
Cn1c(=O)c2c(ncn2CCOC(=O)C(C)(C)Oc2ccc(Cl)cc2)n(C)c1=O	-0.208% (inactive)	–
CCCCCC(O)/C=C/C=O (stereo unspecified)	-0.0424% (inactive)	–
CCC(C)[C@H]1O[C@]2(C=C[C@@H]1C)C[C@@H]1C[C@@H](C/C=C(\C)[C@@H](O[C@H]3C[C@H](OC)[C@@H](O[C@H]4C[C@H](OC)[C@H](NC(C)=O)[C@H](C)O4)[C@H](C)O3)[C@@H](C)/C=C/C=C3\CO[C@@H]4[C@H](O)C(C)=C[C@@H](C(=O)O1)[C@]34O)O2 (stereo partly specified)	–	inactive
CC1(C)N=C(N)N=C(N)N1c1ccc(Cl)cc1	0.308% (inactive)	–
CN(C)C(=O)CCSC(SCCC(=O)O)c1cccc(/C=C/c2ccc3ccc(Cl)cc3n2)c1 (stereo unspecified)	0.67% (inactive)	–
C[C@H](CCCC(C)(C)O)[C@H]1CC[C@H]2[C@@H]3CC=C4C[C@@H](O)CC[C@]4(C)[C@H]3CC[C@]12C	-0.0307% (inactive)	–
CNC(=O)c1c(I)c(C(=O)NCC(=O)Nc2c(I)c(C(=O)O)c(I)c(C(=O)NCCO)c2I)c(I)c(N(C)C(C)=O)c1I	0.259% (inactive)	–
C=C1CC[C@@H]2[C@](C)(CO)[C@H](O)CC[C@@]2(C)[C@@H]1C/C=C1/C(=O)OC[C@H]1O	-0.0624% (inactive)	–
C[C@H](CSC(=O)c1ccccc1)C(=O)N1C[C@@H](Sc2ccccc2)C[C@H]1C(=O)O	-0.16% (inactive)	–
C=C[C@]1(C)C[C@@H](OC(=O)CSCCN(CC)CC)[C@]2(C)[C@H](C)CC[C@]3(CCC(=O)[C@H]32)[C@@H](C)[C@@H]1O	0.0819% (inactive)	–
O=C(O)C1=C(CSc2nnnn2CS(=O)(=O)O)CS[C@@H]2[C@H](NC(=O)[C@H](O)c3ccccc3)C(=O)N12	-0.02% (inactive)	–
COc1cc(/C=C/C(=O)N2CCN(CC(=O)N3CCCC3)CC2)cc(OC)c1OC	0.725% (inactive)	–
CCOC(=O)c1c[nH]c2cc(OCC(C)C)c(OCC(C)C)cc2c1=O	0.352% (inactive)	–

SMILES	fluorescence, relative to Rose Bengal	Potency
CCCCCCCCCCCCCCCCCCCCCCO	0.114% (inactive)	–
CC1=C(/C=C/C(C)=C/C=C/C(C)=C/C(=O)Oc2c(C)c(C)c3c(c2C)CC[C@@](C)(CCC[C@H](C)CCC[C@H](C)CCCC(C)C)O3)C(C)(C)CCC1	0.158% (inactive)	–
CC(C)CCCC(C)NC(C)C (stereo unspecified)	0.189% (inactive)	–
O=C(O)CCC/C=C\C[C@@H]1[C@@H](/C=C/[C@@H](O)COc2cccc(C(F)(F)F)c2)[C@H](O)C[C@@H]1O	0.131% (inactive)	–
O=C(O)COc1ccc(CCNS(=O)(=O)c2ccccc2)s1	-0.452% (inactive)	–
CO[C@H]1C[C@@H]2CC[C@@H](C)[C@@](O)(O2)C(=O)C(=O)N2CCCC[C@H]2C(=O)O[C@H]([C@H](C)C[C@@H]2CC[C@@H](OC(=O)C(C)(CO)CO)[C@H](OC)C2)CC(=O)[C@H](C)/C=C(\C)[C@@H](O)[C@@H](OC)C(=O)[C@H](C)C[C@H](C)/C=C/C=C/C=C/1C	-0.499% (inactive)	–
CC[C@H](C)CCCCC(=O)N[C@@H](CCN)C(=O)N[C@H](C(=O)N[C@@H](CCN)C(=O)N[C@H]1CCNC(=O)[C@@H]([C@H](C)O)NC(=O)[C@H](CCN)NC(=O)[C@H](CCN)NC(=O)[C@H](CC(C)C)NC(=O)[C@@H](CC(C)C)NC(=O)[C@H](CCN)NC1=O)[C@@H](C)O (X2-[Dab]T[Dab][Dab][Dab][dL]L[Dab][Dab][dT]; lactam 4-C)	1.07% [at 18.6 µM] (inactive)	–
C#C[C@]1(O)CC[C@H]2[C@@H]3CCC4=CC(=O)CC[C@@H]4[C@H]3C(=C)C[C@@]21CC	-0.976% (inactive)	–
C=C1CC[C@H](O)CC1=C/C=C1\CCC[C@]2(C)[C@@H]([C@H](C)CCCC(C)(C)O)CC[C@@H]12	0.455% (inactive)	–
CC(=O)Nc1c(I)c(C(=O)O)c(I)c(N(C)C(C)=O)c1I	0.0952% (inactive)	–
CC1(C)S[C@@H]2[C@H](NC(=O)[C@H](N)c3ccccc3)C(=O)N2[C@H]1C(=O)OCOC(=O)[C@@H]1N2C(=O)C[C@H]2S(=O)(=O)C1(C)C	-0.132% (inactive)	–
CNC(C)CCC=C(C)C (stereo unspecified)	-0.331% (inactive)	–
Cc1c(Cl)cccc1Nc1ncccc1C(=O)O	-0.131% (inactive)	–
CN(CCO)CC(O)Cn1cnc2c1c(=O)n(C)c(=O)n2C (stereo unspecified) (tested in a mixture with another compound)	0.0682% (inactive)	–
CC[C@H](C)CCCCC(=O)N[C@@H](CCN)C(=O)N[C@H](C(=O)N[C@@H](CCN)C(=O)N[C@H]1CCNC(=O)[C@H]([C@@H](C)O)NC(=O)[C@H](CCN)NC(=O)[C@H](CCN)NC(=O)[C@H](CC(C)C)NC(=O)[C@@H](CC(C)C)NC(=O)[C@H](CCN)NC1=O)[C@@H](C)O (X2-[Dab]T[Dab][Dab][Dab][dL]L[Dab][Dab]T; lactam 4-C)	-0.579% (inactive)	–

Reference: PubChem BioAssay (Tox21)
